This is an account of results in PubChem BioAssay (NCATS).

Values joined by “and” are separate entries in the source; they are usually repeats but may differ in a detail not shown here. Identical values can stand only once. Results filed as inconclusive are left out. Active and inactive are the calls of the source. Unless noted, the call rests on the fitted dose curve; in most records, active means well fitted curve in the direction sought with a large enough effect; inconclusive means small, poorly fitted or top-dose-only effect, or another doubt; inactive means no such curve, though single readings can be large; an effect the other way counts as inactive or inconclusive.

The target of test [1] is Cytochrome P450 3A4 (Homo sapiens) (UniProt P08684). Put plainly: qHTS Assay for Inhibitors and Substrates of Cytochrome P450 3A4 (AID 884). Further: on the % scale 0 is the no-effect control and ±100 the full control effect; nearly all actives have a fitted effect of over 50% in size. In a few lines:
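20 nM human CYP3A4 with 25 uM Luciferin-PPXE (at KM) in 200 mM KPO4, preincubated 10 min with compound; NADPH regeneration started a 60 min RT reaction. Luciferin detected by luminescence, normalized to 57 uM ketoconazole as full inhibition.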

Test [2] is described as follows: Cell Viability - LYMP2-004 (AID 966). Further: nearly all actives have a fitted effect of over 65% in size. Further: potency means the concentration at half of the fitted maximal effect. In a few lines: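 Human lymphoblastoid cells (2500/well) in complete medium were treated with compounds for 24 hr at 37 C, then intracellular ATP was measured by CellTiter-Glo luminescence. AC50 values came from Hill-equation fits of concentration-response data.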
Test [3] can be described thus: Cell Viability - LYMP1-002 - Assay at 24 hr (AID 993). Further: potency means the concentration at half of the fitted maximal effect. In short, it runs like this: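 Human lymphoblastoid LYMP1-002 cells, 2500/well in complete medium, were treated with compounds for 24 h at 37 C; intracellular ATP was read by CellTiter-Glo luminescence. AC50 values came from Hill-equation fits of qHTS concentration-response data.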
The target of test [4] is Glucocorticoid receptor (Homo sapiens) (UniProt P04150). Briefly: qHTS assay for small molecule agonists of glucocorticoid receptor signaling (AID 588532; active means well fitted curve in the direction sought with a large enough effect in the signal ratio, with a control signal flat; the % refers to the signal ratio;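 further: 100% = dexamethasone at 0.1 µM and 0% = DMSO only wells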). Conditions: HeLa MMTV-bla, beta-lactamase ratio, agonist, 18 h; stronger effect = higher value; percent of dexamethasone control, DMSO zero. In a few lines:
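Titration series, up to 92 uM, applied to GRE-bla HeLa cells for 18 h at 37 C. Detection by CCF4 FRET substrate after 2 h at RT.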

Test [5] has the same target. Put plainly: qHTS assay for small molecule antagonists of glucocorticoid receptor signaling (AID 588533; active means well fitted inhibition curve with a large enough effect in the signal ratio, with a control signal flat, not every such curve was filed as active; the % refers to the signal ratio;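 further: cells stimulated with 2 nM dexamethasone as agonist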; further: potency means the concentration at half of the fitted maximal effect). In short, it runs like this:
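Antagonist-mode qHTS: compound titrations added to GRE-bla HeLa cells, then dexamethasone 2 nM final; 18 h, 37 C. CCF4 FRET fluorescence normalized to dexamethasone and DMSO; IC50 from Hill fit.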

A short description of test [6]: qHTS assay for small molecule antagonists of peroxisome proliferator-activated receptor delta signaling (AID 588535; active means well fitted inhibition curve with a large enough effect in the signal ratio, with a control signal flat, not every such curve was filed as active; the % refers to the signal ratio; further: potency means the concentration at half of the fitted maximal effect;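 on max response: cells co-treated with a PPAR-delta agonist as stimulator during compound exposure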). Conditions: HEK293T PPARd-UAS-bla, beta-lactamase FRET ratio, 18 h; 460 nm channel. In a few lines:
(§1)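 GeneBLAzer PPAR-delta-UAS-bla HEK293T cells in medium with 2% charcoal/dextran FBS were preincubated 5 hrs at 37 C, then given compounds, incubated 18 hrs at 37 C, and read by CCF4 beta-lactamase fluorescence; IC50 from Hill fits.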

The target of test [7] is Peroxisome proliferator-activated receptor delta (Homo sapiens) (UniProt Q03181). Described as above. In a few lines:
as §1

Test [8] is described as follows: qHTS assay for small molecule agonists of the antioxidant response element (ARE) signaling pathway (AID 651741; active means well fitted activation curve with a large enough effect in the signal ratio; the % refers to the signal ratio; further: potency means the concentration at half of the fitted maximal effect; on activation: % of control where 0% means no effect). In short, it runs like this: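 ARE-bla HepG2 cells (beta-lactamase reporter under ARE control) were plated at 2,000 cells/well, preincubated 5 h at 37 C/5% CO2, then treated with DMSO-dissolved compounds for 16 h at 37 C; LiveBLAzer B/G FRET substrate added, fluorescence read after 2 h at room temperature.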

For test [9], the target named is Nuclear receptor ROR-gamma (Homo sapiens) (UniProt P51449). Briefly: qHTS assay for small molecule antagonists of the retinoid-related orphan receptor gamma (ROR-gamma) signaling pathway (AID 651802). Further: nearly all actives have a fitted effect of over 60% in size. Further: potency means the concentration at half of the fitted maximal effect. On activity change, negative = inhibition: on the % scale 0 is the no-effect control and ±100 the full control effect. In a few lines:
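CHO cells carrying TET-inducible ROR-gamma and an ROR response element–luciferase reporter were exposed to compound, then induced with doxycycline. After 16hr at 37C, luminescence was read; lower signal indicates antagonism.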

Test [10] in a line: Cellular Toxicity (caspase-3) Hek293 (AID 664).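 Further: cells exposed to compound for 16 h at 37 °C before readout.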 In short, it runs like this: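 HEK293 cells were exposed to compounds in complete medium for 16 hr at 37 °C, then caspase-3/7 activity was read by Caspase-Glo 3/7 luminescence after 20 min at room temperature. Data normalized to DMSO and 100 uM tamoxifen; AC50 from Hill fits.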
Test [11] can be described thus: Cellular Toxicity (caspase-3) N2a (AID 665).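 Further: compound exposure lasted 16 h at 37 °C before readout.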 In short, it runs like this: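 Mouse N2a neuroblastoma cells (1500/well) were treated with compounds for 16 h at 37 °C, then caspase-3/7 activity was read by Caspase-Glo luminescence after 1 h at room temperature. Data were normalized to DMSO and 10 uM staurosporine; AC50 from Hill fits.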
Test [12] deals with Ubiquitin carboxyl-terminal hydrolase 1 (Homo sapiens) (UniProt O94782). Briefly: Inhibitors of USP1/UAF1: Pilot qHTS (AID 504865).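 Further: rhodamine fluorescence freed from ubiquitin-rhodamine substrate followed over time; top concentration of the series differs between compounds; on the % scale 0 is the no-effect control and ±100 the full control effect; nearly all actives have a fitted effect of over 35% in size.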 In short, it runs like this: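 In 50mM HEPES pH 7.8 containing 0.5mM EDTA, 1mM TCEP, 0.1 mg/ml BSA and 0.01% Tween-20, 1nM USP1/UAF1 is exposed to compound for 15 min, then Ub-Rho (150nM final) is added and fluorescence is read over time.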
Ubiquitin carboxyl-terminal hydrolase 1 (Homo sapiens), sequence (O94782 whole entry, looked up): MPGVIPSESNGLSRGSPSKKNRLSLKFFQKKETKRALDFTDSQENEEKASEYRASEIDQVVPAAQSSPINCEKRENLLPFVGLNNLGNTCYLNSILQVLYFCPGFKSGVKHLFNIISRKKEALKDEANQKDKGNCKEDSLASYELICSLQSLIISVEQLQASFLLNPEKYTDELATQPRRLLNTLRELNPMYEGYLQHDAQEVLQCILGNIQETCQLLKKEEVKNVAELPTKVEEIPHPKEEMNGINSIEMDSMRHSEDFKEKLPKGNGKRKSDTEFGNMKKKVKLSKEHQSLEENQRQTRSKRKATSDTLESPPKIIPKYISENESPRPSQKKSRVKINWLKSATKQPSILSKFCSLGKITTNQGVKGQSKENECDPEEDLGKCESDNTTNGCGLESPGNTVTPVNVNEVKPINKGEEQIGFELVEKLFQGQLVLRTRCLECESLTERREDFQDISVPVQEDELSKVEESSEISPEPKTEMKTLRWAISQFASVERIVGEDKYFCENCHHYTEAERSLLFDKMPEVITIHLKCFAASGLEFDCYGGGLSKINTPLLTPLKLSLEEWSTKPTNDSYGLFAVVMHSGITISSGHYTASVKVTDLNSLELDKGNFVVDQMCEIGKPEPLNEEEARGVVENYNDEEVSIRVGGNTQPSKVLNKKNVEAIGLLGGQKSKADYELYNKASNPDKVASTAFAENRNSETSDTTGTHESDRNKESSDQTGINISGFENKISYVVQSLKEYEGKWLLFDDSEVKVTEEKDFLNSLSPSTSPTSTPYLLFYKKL
In test [13] the target is Vitamin D3 receptor (Homo sapiens) (UniProt P11473). Put plainly: qHTS assay for small molecule antagonists of vitamin D receptor signaling (AID 588541; calls by dose curve;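 further: receptor activated by calcitriol during compound treatment; on the % scale 0 is the no-effect control and ±100 the full control effect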). In a few lines:
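VDR-UAS-bla HEK293T cells (2000/well, 2% charcoal-stripped FBS) were treated with titrated compounds plus 1-alpha,25-dihydroxyvitamin D3 (50 nM or 3 nM final) for 16 h at 37 C. CCF4 beta-lactamase fluorescence was read; Hill fits gave IC50.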

Test [14] is described as follows: qHTS assay to identify small molecules that stimulate interleukin-8 (IL-8) secretion (AID 651758; active means well fitted activation curve with a large enough effect in the signal ratio; the % refers to the signal ratio; further: potency means the concentration at half of the fitted maximal effect; on activation: 0% is about no effect). In short, it runs like this:
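THP-1, 2000 cells/well; cpd 16 h, 37 C; add cryptate + XL665 anti-IL-8 Abs; RT 1-3 h; TR-FRET read.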

Test [15] can be described thus: qHTS assay for environmental chemicals that activate the Aryl hydrocarbon Receptor (AhR) signaling pathway (AID 651777). Further: % of control where 0% means no effect; nearly all actives have a fitted effect of over 15% in size. Conditions: 1A2-DRE human hepatoma cells, luciferase, 24 h; activation: stronger effect = higher value. In a few lines:
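Human hepatoma 1A2-DRE cells, stably carrying a dioxin response element and CYP1A2 promoter driving luciferase, were exposed to compounds for 24 hr at 37 C and 5% CO2. Luciferase signal was then read after 30 min One-Glo at room temperature.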

The nature of test [16]: NFAT Signaling Pathway (AID 444; active means well fitted curve in either direction with a large enough effect, not every such curve was filed as active;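 further: carbachol stimulus at about its EC50 of 1 µM final; on the % scale 0 is the no-effect control and ±100 the full control effect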). Conditions: Jurkat NFAT-bla M1, carbachol, beta-lactamase ratio, 5 h; at 7.69 µM (top of the series) unless noted. In short, it runs like this: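 Jurkat cells carrying an NFAT-driven β-lactamase reporter and co-transfected muscarinic M1 receptor were treated with compound plus carbachol (1 uM final, an EC50 level) for 5 h at 37 °C. CCF4 loading followed for 1 h at RT; 460/530 nm ratio gave %activity.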

Test [17] addresses Glucocorticoid receptor (Homo sapiens) (UniProt P04150). Briefly: GR-GFP Redistribution (AID 450;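 active means compounds whose dose series gives a full or clear partial fitted curve of increased nuclear translocation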; further: potency means the concentration at half of the fitted maximal effect). As to conditions: U2OS GR-GFP nuclear translocation, laser cytometry, 2 h.
Test [18] shares this target. Briefly: GR-EFC Redistribution (AID 451; calls by dose curve; further: potency means the concentration at half of the fitted maximal effect). As to conditions: CHO-K1 GR-EFC translocation, beta-gal luminescence, 2 h. In a few lines: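 CHO-K1 cells stably expressing nuclear-localized β-gal enzyme acceptor and GR fused C-terminally to the enzyme donor fragment; ligand-driven nuclear translocation restores β-gal by complementation. Compounds titrated up to 46 uM final, 2 h at 37 °C; luminescence read.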

For test [19], the target named is Peroxisome proliferator-activated receptor gamma (Homo sapiens) (UniProt P37231). Put plainly: qHTS assay for small molecule antagonists of peroxisome proliferator-activated receptor gamma signaling (AID 588537; active means well fitted inhibition curve with a large enough effect in the signal ratio, with a control signal flat, not every such curve was filed as active; the % refers to the signal ratio;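 further: reporter cells co-stimulated with 50 nM rosiglitazone agonist during compound treatment; % of control where 0% means no effect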). In a few lines:
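PPAR-gamma-UAS-bla HEK293 cells (3000/well, 1% charcoal/dextran-stripped FBS) were preincubated 6-6.5 h at 37 C, given titrated compounds, then stimulated with 50 nM rosiglitazone for 16 h. Beta-lactamase activity was read with CCF4 dye; IC50 came from Hill fits.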

In test [20] the target is Bile acid receptor (Homo sapiens) (UniProt Q96RI1). Briefly: qHTS assay for small molecule antagonists of farnesoid X receptor signaling (AID 588526; calls by dose curve; further: on the % scale 0 is the no-effect control and ±100 the full control effect). In short, it runs like this:
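Concentration-response titrations were fitted to the Hill equation for half-maximal inhibition and maximal response, with data normalised to 50 uM chenodeoxycholic acid and DMSO control wells. Cells: FXR-UAS-bla HEK293T, dialyzed FBS.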

Peroxisome proliferator-activated receptor gamma (Homo sapiens), sequence (P37231 whole entry, looked up): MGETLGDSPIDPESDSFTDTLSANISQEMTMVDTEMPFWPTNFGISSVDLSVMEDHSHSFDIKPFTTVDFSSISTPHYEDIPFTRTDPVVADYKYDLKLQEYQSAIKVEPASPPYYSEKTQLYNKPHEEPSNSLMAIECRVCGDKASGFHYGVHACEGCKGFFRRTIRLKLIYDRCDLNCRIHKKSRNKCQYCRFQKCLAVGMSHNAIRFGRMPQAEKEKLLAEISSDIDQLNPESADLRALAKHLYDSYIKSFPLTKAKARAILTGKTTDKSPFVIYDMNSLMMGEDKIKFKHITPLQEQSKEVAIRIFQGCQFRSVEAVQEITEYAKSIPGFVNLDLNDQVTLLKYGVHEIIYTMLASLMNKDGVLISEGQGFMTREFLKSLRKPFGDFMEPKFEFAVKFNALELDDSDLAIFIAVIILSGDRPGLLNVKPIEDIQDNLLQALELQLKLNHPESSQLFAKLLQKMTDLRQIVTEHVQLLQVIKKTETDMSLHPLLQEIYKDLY
Peroxisome proliferator-activated receptor delta (Homo sapiens), sequence (Q03181 whole entry, looked up): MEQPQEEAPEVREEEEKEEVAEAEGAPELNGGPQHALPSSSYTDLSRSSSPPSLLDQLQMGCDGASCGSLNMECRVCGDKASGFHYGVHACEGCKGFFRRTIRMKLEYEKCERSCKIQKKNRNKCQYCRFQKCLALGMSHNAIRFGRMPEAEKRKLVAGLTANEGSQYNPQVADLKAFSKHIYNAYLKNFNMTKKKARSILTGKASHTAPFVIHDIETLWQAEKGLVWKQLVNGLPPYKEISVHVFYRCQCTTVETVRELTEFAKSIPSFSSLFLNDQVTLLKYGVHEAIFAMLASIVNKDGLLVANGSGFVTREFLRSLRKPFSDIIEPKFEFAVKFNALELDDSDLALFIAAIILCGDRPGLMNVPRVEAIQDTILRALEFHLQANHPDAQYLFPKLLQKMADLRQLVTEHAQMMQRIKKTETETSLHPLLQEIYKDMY
Glucocorticoid receptor (Homo sapiens), sequence (P04150 whole entry, looked up, the tested form may be a part): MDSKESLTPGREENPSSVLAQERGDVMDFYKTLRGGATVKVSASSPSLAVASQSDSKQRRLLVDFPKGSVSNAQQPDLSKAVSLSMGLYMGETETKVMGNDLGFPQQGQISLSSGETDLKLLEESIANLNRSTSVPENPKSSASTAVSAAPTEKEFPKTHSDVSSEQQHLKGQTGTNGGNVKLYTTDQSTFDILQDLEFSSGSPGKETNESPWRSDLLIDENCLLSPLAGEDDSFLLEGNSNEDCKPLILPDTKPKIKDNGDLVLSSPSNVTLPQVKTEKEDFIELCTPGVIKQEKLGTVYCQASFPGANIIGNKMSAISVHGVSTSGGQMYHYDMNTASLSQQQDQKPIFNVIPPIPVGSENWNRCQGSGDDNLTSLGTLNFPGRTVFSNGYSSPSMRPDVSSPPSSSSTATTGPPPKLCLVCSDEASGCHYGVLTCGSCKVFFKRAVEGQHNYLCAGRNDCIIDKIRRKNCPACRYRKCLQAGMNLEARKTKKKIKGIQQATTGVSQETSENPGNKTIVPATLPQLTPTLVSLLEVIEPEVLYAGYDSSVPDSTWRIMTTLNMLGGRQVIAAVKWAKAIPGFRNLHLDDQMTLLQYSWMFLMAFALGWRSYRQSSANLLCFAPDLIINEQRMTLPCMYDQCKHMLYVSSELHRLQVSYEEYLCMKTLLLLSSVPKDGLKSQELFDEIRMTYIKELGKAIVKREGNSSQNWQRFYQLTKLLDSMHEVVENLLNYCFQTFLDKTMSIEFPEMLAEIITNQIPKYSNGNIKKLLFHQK
Vitamin D3 receptor (Homo sapiens), sequence (P11473 whole entry, looked up): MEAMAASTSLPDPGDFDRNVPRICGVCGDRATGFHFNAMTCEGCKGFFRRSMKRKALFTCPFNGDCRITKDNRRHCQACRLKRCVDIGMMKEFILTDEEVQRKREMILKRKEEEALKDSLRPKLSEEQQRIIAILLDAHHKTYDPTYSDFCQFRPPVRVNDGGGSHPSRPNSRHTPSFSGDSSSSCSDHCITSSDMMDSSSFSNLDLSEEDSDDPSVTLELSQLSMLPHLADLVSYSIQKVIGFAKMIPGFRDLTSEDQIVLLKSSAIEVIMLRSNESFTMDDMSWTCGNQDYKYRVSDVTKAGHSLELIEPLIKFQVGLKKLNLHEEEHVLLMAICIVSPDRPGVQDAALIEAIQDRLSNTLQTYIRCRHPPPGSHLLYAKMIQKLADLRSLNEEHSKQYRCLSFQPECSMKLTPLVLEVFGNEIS
Cytochrome P450 3A4 (Homo sapiens), sequence (P08684 whole entry, looked up): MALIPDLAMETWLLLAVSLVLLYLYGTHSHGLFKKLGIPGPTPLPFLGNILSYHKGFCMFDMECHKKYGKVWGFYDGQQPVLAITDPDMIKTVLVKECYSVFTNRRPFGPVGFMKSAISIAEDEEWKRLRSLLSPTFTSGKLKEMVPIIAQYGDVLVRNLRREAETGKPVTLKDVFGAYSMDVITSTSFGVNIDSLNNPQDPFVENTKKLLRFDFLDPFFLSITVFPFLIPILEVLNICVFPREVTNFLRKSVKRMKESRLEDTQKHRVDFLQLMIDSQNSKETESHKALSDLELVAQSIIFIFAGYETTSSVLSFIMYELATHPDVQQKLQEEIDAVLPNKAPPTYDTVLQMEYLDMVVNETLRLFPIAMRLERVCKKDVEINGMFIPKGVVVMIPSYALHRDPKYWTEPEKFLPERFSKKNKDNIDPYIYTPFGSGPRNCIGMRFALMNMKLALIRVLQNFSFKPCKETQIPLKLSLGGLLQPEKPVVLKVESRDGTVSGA
Nuclear receptor ROR-gamma (Homo sapiens), sequence (P51449 whole entry, looked up): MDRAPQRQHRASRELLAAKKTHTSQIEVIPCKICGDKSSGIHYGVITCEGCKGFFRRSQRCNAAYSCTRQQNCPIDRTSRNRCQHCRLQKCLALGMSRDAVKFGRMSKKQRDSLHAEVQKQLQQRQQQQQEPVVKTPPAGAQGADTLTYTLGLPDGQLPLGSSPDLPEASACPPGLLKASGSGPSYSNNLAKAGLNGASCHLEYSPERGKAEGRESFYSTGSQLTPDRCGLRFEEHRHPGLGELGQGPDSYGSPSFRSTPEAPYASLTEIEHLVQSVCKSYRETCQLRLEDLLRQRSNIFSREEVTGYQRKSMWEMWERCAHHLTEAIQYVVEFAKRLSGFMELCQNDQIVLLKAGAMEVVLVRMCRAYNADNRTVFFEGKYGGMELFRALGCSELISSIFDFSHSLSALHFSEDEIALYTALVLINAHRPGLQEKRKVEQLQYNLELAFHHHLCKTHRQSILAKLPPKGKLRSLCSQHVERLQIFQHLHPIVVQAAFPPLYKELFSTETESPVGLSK
Bile acid receptor (Homo sapiens), sequence (Q96RI1 whole entry, looked up): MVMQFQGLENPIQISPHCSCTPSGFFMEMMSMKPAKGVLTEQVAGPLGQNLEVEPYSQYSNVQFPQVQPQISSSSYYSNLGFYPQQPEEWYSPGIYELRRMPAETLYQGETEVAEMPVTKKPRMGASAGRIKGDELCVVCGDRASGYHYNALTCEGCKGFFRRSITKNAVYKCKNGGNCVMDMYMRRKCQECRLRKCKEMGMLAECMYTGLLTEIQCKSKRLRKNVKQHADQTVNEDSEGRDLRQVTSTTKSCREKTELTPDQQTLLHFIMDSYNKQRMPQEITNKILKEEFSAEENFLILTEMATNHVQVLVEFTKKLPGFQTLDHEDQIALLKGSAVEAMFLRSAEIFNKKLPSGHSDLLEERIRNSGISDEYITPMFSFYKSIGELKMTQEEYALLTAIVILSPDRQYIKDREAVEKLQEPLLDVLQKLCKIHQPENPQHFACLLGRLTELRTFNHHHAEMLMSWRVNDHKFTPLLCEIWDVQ

Consider `C=CC(=O)OCCOCCOCCOCCOC(=O)C=C`, for which the Potency result in test [1] was “inactive”. For the same compound, the Potency is 7.94 µM (active) and 12.6 µM (active) in [2]; 25.1 µM (active) in test [3]; 39.8 µM (active) in test [5]; 28.2 µM (active) in test [7]; 42.2 µM (active) and 37.6 µM (active) in test [8]; 11.9 µM (active) and 21.1 µM (active) in [9]. Moreover, the activation in test [4] was -5.18% (inactive). The max response in test [6] was -103%.

Consider `NC1=NC(S)C2N=CN=C2N1` (centres undefined), for which the outcome in test [10], in test [11] and in [13] was inactive. Moreover, the Potency entry in test [1], in [12] and in test [9] was “inactive” in each case. Besides, the Potency in test [3] was 10 µM (active); in test [5] it was 7.08 µM (active); in [8], 33.5 µM (active); in test [14], 66.8 µM (active). Besides, the activation is -9.94% (inactive) in [4] and -2.51% (inactive) in test [15].

On to `Cc1ccccc1-c1ccc2ncnc(NCCN3CCOCC3)c2c1`, for which, in test [16], the activity change, negative = inhibition was -0.729% (inactive). For the same compound, the Potency in [17] and in test [18] was > 46 µM (inactive) in each case. Besides, in test [12], the Potency entry is “inactive”.

With `COc1cccc(Cn2c(=O)cnc3cnc(N(C)C)nc32)c1`, the activity change, negative = inhibition in [16] was -0.24% (inactive). In addition, the Potency was > 9.22 µM (inactive) in test [17] and > 46 µM (inactive) in test [18]. In addition, the Potency result in [12] is “inactive”.

For the compound `CN1CCN(c2nc(-c3cccnc3)nc3ccccc23)CC1`, the activity change, negative = inhibition in test [16] is 11.1% (inactive). The Potency in test [17] and in [18] was > 46 µM (inactive) each time. Besides, the Potency result in [12] is “inactive”.

Take `COc1ccccc1CNc1nc(-c2ccoc2)nc2ccccc12`: the activity change, negative = inhibition in test [16] is -19.8% (inactive). For the same compound, the Potency in test [17] was > 46 µM (inactive). Further, the Potency result in test [12] was “inactive”.

Take `ClCCCl`: the call in test [10], in [11], in test [19] and in test [13] was inactive. Besides, the Potency entry in [1], in test [2], in test [5], in test [7], in test [8] and in test [14] was “inactive” each time. The Potency entry in test [9] is “inactive”. For the same compound, the activation in [4] was -0.189% (inactive) and 0.123% (inactive) and 2.5% (inactive). Moreover, the max response in test [6] is -25.6% and 21.1%.

`Cc1ccc([N+](=O)[O-])c(C)c1`: the call in [10], in test [20], in [19] and in [13] was inactive. Besides, the Potency result in test [1], in test [2], in test [3], in [5], in test [7] and in [8] was “inactive” each time. In addition, the Potency entry in test [14] and in test [9] was “inactive” each time. Moreover, the activation was -4.65% (inactive) and 0.746% (inactive) in test [4]; -0.465% (inactive) and 2.75% (inactive) in test [15]. The max response in test [6] is -27.9% and -14.4%.

With `O=C(O)c1ccc(O)cc1O`, the Potency entry in [1], in test [3], in [5], in test [7], in test [8] and in [14] was “inactive” throughout. Also, the Potency entry in test [9] was “inactive”. Further, the result in test [20], in test [19] and in test [13] was inactive. Also, the activation in [4] was 0.41% (inactive) and -0.627% (inactive). Besides, the max response in test [6] worked out at 43.1%.

On to `CCO`, for which the outcome in test [10], in test [20], in test [19] and in test [13] was inactive. Further, the Potency result in test [1], in test [5], in test [7], in [8], in test [14] and in test [9] was “inactive” in each case. Moreover, the activation in test [4] was -4.6% (inactive). In [6], the max response was -20.9%.

`Clc1cc(Cl)c(Cl)c(Cl)c1Cl`: the compound was called inactive in test [10] and in [13]. The Potency entry in [2], in test [5], in test [8], in test [14] and in test [9] was “inactive” each time. Also, the activation in test [4] is -4.89% (inactive) and 1.1% (inactive).

`OCCNCCO`: the compound was called inactive in [10] and in test [13]. In addition, the Potency result in test [1], in test [2], in test [5] and in test [7] was “inactive” each time. For the same compound, in [4], the activation was -6.89% (inactive) and -4.55% (inactive). For the same compound, the max response in [6] was 0.125% and 53.2%.
